Results reported in PubChem BioAssay AID784 (The Scripps Research Institute Molecular Screening Center, 2007).
The whole screen tested about 30,000 compounds, of which about 130 (0.43%) were called active. The sample holds actives, similar compounds and a random draw of the others, so the mix is not that of the screen. Values without a mark were called inactive. No stated cut-off is given here; in the data, active means activation above about 65%; inactive means the rest.

The compounds below were run against Lysosomal acid glucosylceramidase (Homo sapiens) (UniProt P04062) (assay: raising glucocerebrosidase activity, Gaucher cells – primary screen (AID 784;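 further: 0% = vehicle wells and 100% = positive control wells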)). Conditions: L444P Gaucher fibroblasts, 4-MU-glucoside fluorescence, 3 days; at 10 µM; stronger effect = higher value.
Chain of Lysosomal acid glucosylceramidase (Homo sapiens) (P04062 whole entry L483P): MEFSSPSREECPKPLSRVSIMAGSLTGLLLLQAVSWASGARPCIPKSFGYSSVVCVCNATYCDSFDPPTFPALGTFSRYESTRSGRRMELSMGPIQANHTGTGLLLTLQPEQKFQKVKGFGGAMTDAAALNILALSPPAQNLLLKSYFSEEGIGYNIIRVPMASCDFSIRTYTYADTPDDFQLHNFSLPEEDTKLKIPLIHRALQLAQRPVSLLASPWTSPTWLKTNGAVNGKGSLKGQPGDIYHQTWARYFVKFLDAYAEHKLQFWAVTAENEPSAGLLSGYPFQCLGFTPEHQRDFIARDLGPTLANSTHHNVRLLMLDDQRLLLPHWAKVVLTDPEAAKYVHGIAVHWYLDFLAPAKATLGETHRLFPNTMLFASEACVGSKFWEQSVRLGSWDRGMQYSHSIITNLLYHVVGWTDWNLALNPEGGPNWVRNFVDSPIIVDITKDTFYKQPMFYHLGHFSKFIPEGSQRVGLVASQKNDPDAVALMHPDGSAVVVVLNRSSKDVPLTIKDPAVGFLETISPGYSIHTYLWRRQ

In order of falling activation:
1. O=C(Nc1ccc(S(=O)(=O)N2CCCC2)cc1Cl)C1=COCCO1  22.5%
2. CCc1cc(=O)oc2cc(C)cc(OC(C)C(=O)O)c12 (stereo unspecified)  12.8%
3. COc1ccccc1N1CC(O)=C(c2nc3ccccc3s2)C1=N  8.76%
4. Cc1cccc(NC(=O)COc2ccc(Br)cc2C)n1  7.05%
5. CCOC(=O)c1c(C)[nH]c(C(=O)COc2ccc3c(c2)OCO3)c1C  6.28%
6. CC(=O)N1CCN(C(=O)c2cccc(S(=O)(=O)Nc3ccc(C)cc3)c2)CC1  5.73%
7. CCn1nnc(NC(=O)c2c(OC)cccc2OC)n1  4.73%
8. Cc1nc2cc(-c3ccc(F)cc3)nn2c(N2CCOCC2)c1C  4.6%
9. Cc1cccc(OCc2nnc(SCn3nnc4ccccc4c3=O)o2)c1  4.49%
10. Cc1ccc(-c2nc(COC(=O)c3c(C)noc3C)cs2)cc1  4.07%
11. COC(=O)C(CC(=O)Nc1cc(C)ccc1C)Nc1ccccc1OC (stereo unspecified)  3.63%
12. O=C(O)c1ccc(NS(=O)(=O)c2cccc3nsnc23)cc1  1.35%
13. Cc1ccc(S(=O)(=O)N(C)CC(=O)N2CCc3ccccc32)cc1  0.44%
14. Cc1ccc(NC(=O)CS(=O)CC(=O)N(c2ccccc2)C(C)C(=O)NC2CCCC2)cc1 (stereo unspecified)  0.43%
15. O=C(NC1CCN(Cc2ccccc2)CC1)c1ccccc1F  -0.98%
16. COc1ccc(CCn2nnnc2C(c2ccccc2)N2CCN(C)CC2)cc1OC (stereo unspecified)  -1.68%
17. Cn1c(=O)c2c(nc(CN3CCOCC3)n2Cc2ccccc2)n(C)c1=O  -2.48%
18. CCOC(=O)c1sc(/N=C/Nc2nc(C)c(C(=O)OCC)s2)nc1C  -5.05%
19. CCn1c(COc2ccc(OC)cc2)nnc1SCC(=O)Nc1cc(OC)ccc1OC  -5.85%
20. CC(=O)N1CCC(C(=O)Nc2nc(-c3ccccc3)ns2)CC1  -7.15%
21. CC1CCCC(NC(=O)CSc2nccn2C)C1C (stereo unspecified)  -8.08%
22. COC(=O)N1CN(C(=O)OC)CN(C(=O)OC)C1  -8.85%
23. O=C(COC(=O)c1ccc(Oc2ccccc2)cc1)Nc1nnc(-c2ccccc2)o1  -9.15%
24. CC1=CC(C)(C)N(C(=O)CSc2nccn2C)c2cc(C)ccc21  -9.35%
25. CCCc1nc(SCC(=O)Nc2ccccc2OC)c2c(=O)n(C)c(=O)n(C)c2n1  -10.4%
26. CCCn1c(SCC(=O)N2CCc3ccccc32)nnc1-c1ccncc1  -11%
27. CN1CCC2(CC1)NC(=O)NC2=O  -11.5%
28. COc1ccc(CCNC(=O)c2ccco2)cc1  -11.6%
29. COc1ccc(CNC2CCCCC2)cc1  -12%
30. CCN1C(=O)CS/C1=N\c1nccs1  -12.6%
31. CCOC(=O)c1ccccc1NC(=O)CC1Nc2ccccc2NC1=O (stereo unspecified)  -13.8%
32. CCn1c(SCC(=O)NCC2CCCO2)nc2cc(S(=O)(=O)N3CCCCC3)ccc21 (stereo unspecified)  -14.9%
33. CCCSC1=C(C#N)C(c2ccccc2C)C(C(=O)OC)C(=O)N1 (stereo unspecified)  -16.4%
34. CCC12CN3CC(CC)(CN(C1)C31C(=O)N(C)c3ccc(C)cc31)C2=O (stereo unspecified)  -17.4%
35. CC(=O)c1ccc(-n2nnnc2SCC(=O)N2CCN(C(=O)c3ccco3)CC2)cc1  -18.5%
36. Cc1ccc(NC(=O)CN2CCC3(O)CCCCC3C2c2ccc3c(c2)OCO3)c(C)c1 (stereo unspecified)  -20.4%
37. Cc1cc(C)cc(OCc2nnc(SCC(=O)Nc3ccccc3)o2)c1  -21.4%
38. CCOC(=O)c1cc(-c2nnc(-c3cc(OC)c(OC)c(OC)c3)o2)c(C)nc1C  -21.7%
39. Cc1cccc2nc(CNc3ccc(F)cc3)cn12  -22.2%
40. Cn1c(SCC(=O)c2cccs2)nnc1-c1ccco1  -23%
41. CCC(c1nnnn1Cc1ccccc1)N(Cc1cc2cc(OC)ccc2[nH]c1=O)CC1CCCO1 (stereo unspecified)  -25.6%
42. O=C(CN(CC1CCCO1)C(=O)CNS(=O)(=O)c1ccccc1)NCc1ccccc1 (stereo unspecified)  -28.7%
43. Cc1cc(C)c2c(c1)cc(C)c1nnc(SCC(=O)Nc3cc(C)on3)n12  -30.3%
44. O=C(Nc1ccc2c(c1)OCCO2)C1CCCN(c2ncccn2)C1 (stereo unspecified)  -35.2%
45. CCCc1nnc(NC(=O)c2cc(OC)cc(OC)c2)s1  -49.8%
46. Cn1cccc1C(=O)NC(=O)COC(=O)Cc1coc2ccc3ccccc3c12  -54.5%
